# Assay results as given in ChEMBL document CHEMBL3988442, “University of Dundee, Small-Polar-MMV Screening Library” (2021).
# About 1,000 (1.4%) of roughly 69,000 compounds showed an effect of 50% or more. The full list was thinned out, with strong results kept by preference.
# System: Leishmania donovani
# Assay: Leishmania intramacrophage assay
# Type: functional, organism-based
# Set-up: scale not given: in the data most compounds retested in dose-response had high values
smiles,measurement,setting,value
Fc1ccccc1Sc1ccccc1CNC1=NCCN1.I,Percent Effect,"30.3 µM, […]",29.36%
I.c1ccc(Sc2ccc3c(c2)OCO3)c(CNC2=NCCN2)c1,Percent Effect,"30.3 µM, […]",21.74%
Cc1nnc([C@@H]2C[C@H]3CN(C(=O)c4sccc4C)C[C@H]3O2)[nH]1,Percent Effect,"30.3 µM, […]",16.44%
CN(Cc1cccnc1)[C@@H]1CN(C(=O)CC2CC2)[C@@H]2CCCO[C@H]12.O=C(O)C(F)(F)F.O=C(O)C(F)(F)F,Percent Effect,"30.3 µM, […]",-10.3%
CN(Cc1cccnc1)[C@@H]1CN(C(=O)c2ccno2)[C@@H]2CCCO[C@H]12.O=C(O)C(F)(F)F.O=C(O)C(F)(F)F,Percent Effect,"30.3 µM, […]",75.56%
CN(Cc1cccnc1)[C@@H]1CN(C(=O)c2ccoc2)[C@@H]2CCCO[C@H]12.O=C(O)C(F)(F)F.O=C(O)C(F)(F)F,Percent Effect,"30.3 µM, […]",-5.312%
Cn1ccnc1-c1noc(NCc2ccc(Cl)cc2)n1,Percent Effect,"30.3 µM, […]",-1.294%
Cc1cc(C)nc(NC(=O)NCCCSc2nncn2C)n1,Percent Effect,"30.3 µM, […]",12.59%
Cc1ccccc1-n1cnc(Cl)c1C(=O)O,Percent Effect,"30.3 µM, […]",51.36%
O=C(O)c1c(Cl)ncn1-c1ccccc1,Percent Effect,"30.3 µM, […]",42.23%
O=C(O)c1c(Cl)ncn1-c1cccc2ccccc12,Percent Effect,"30.3 µM, […]",32.69%
CN(C)C1CCC2(CCN(Cc3nccn3C)CC2)c2ccccc21.O=C(O)C(F)(F)F.O=C(O)C(F)(F)F (stereo not given),Percent Effect,"30.3 µM, […]",15.24%
c1cncc(CN2CCC(NCCc3ccc4c(c3)OCO4)CC2)c1,Percent Effect,"30.3 µM, […]",21.95%
COc1cccc(-c2cc(C(=O)NCCCn3cnnc3)[nH]n2)c1,Percent Effect,"30.3 µM, […]",50.06%
COc1cccc(-c2cc(C(=O)NCCCn3nc(C)cc3C)[nH]n2)c1,Percent Effect,"30.3 µM, […]",35.19%
COc1cccc(-c2cc(C(=O)NCCCC(F)(F)F)[nH]n2)c1,Percent Effect,"30.3 µM, […]",24.25%
Cc1cc(C)c2c(c1)C(CC(=O)O)C(=O)N2 (stereo not given),Percent Effect,"30.3 µM, […]",12.49%
Cc1ccc2nc(C)c(C)c(C(=O)NCCCn3ccnn3)c2c1,Percent Effect,"30.3 µM, […]",16%
CC(C)(C)c1n[nH]c(C2CN(Cc3nnc(C4CC4)o3)CCO2)n1 (stereo not given),Percent Effect,30 µM,6.806%
Cc1cc(C(=O)N2C[C@@H](CN(C)CCN(C)C)[C@@H](CO)C2)nc(C)n1,Percent Effect,"30.3 µM, […]",0.2814%
COc1ccc2cc(C(=O)N3CCCCC3CC(N)=O)[nH]c2c1 (stereo not given),Percent Effect,"30 µM, 30.03 µM",4.026%
NC(=O)CN1CCC(NC(=O)Nc2nccs2)CC1,Percent Effect,"30 µM, 30.03 µM",-0.9986%
CC(CNCc1ccncc1)Oc1ccccn1.Cl (stereo not given),Percent Effect,"30 µM, 30.03 µM",6.303%
Cc1c(C)n(CC(O)CN2CCCCCC2)c2c(Cl)cccc12 (stereo not given),Percent Effect,"30.3 µM, […]",-13.19%
Cc1c(C)n(CC(O)CN2CCN(CCO)CC2)c2c(Cl)cccc12.Cl (stereo not given),Percent Effect,"30.3 µM, […]",50.22%
Cc1c(C)n(CC(O)CN2CCOCC2)c2c(Cl)cccc12.Cl (stereo not given),Percent Effect,"30.3 µM, […]",-3.857%
O=C(C1CCOCC1)N1CC[C@H](O)[C@@H]1Cc1cccnc1,Percent Effect,"30.3 µM, […]",25.33%
Cc1noc(C)c1CN(C)c1ncnc2onc(C)c12,Percent Effect,"30.3 µM, […]",-10.33%
O=C(c1cscn1)N1C[C@H](OCc2cccnc2)[C@H]2COC[C@H]21,Percent Effect,"30.3 µM, […]",-0.3632%
COc1cccc(C(C(=O)O)N2CCC(Cn3cccn3)CC2)c1OC (stereo not given),Percent Effect,"30.3 µM, […]",3.274%
CNc1nc(CNC(=O)Nc2cccc(Cl)c2OC)cs1,Percent Effect,30 µM,28.86%
COc1c(Cl)cccc1NCc1csc(NC(C)=O)n1,Percent Effect,"30.3 µM, […]",71.24%
COc1c(Cl)cccc1NCc1csc(C)n1,Percent Effect,"30.3 µM, […]",-4.371%
CCc1ccc(C(=O)N2CCCC2c2c(C)nn(C)c2OC)o1 (stereo not given),Percent Effect,"30.3 µM, […]",16.94%
O=C(c1ccccn1)N1C[C@@H]2CC[C@H](C1)N(C(=O)Cc1cccs1)C2,Percent Effect,"30.3 µM, […]",-16.24%
COc1ccc(-c2ccnc3nc(N4CCCCC4)[nH]c(=O)c23)cc1,Percent Effect,"30.3 µM, […]",8.173%
COc1ccccc1-c1ccnc2nc(N3CCCCC3)[nH]c(=O)c12,Percent Effect,"30.3 µM, […]",64.29%
COc1ccc(-c2ccnc3nc(N4CCCC4)[nH]c(=O)c23)cc1OC,Percent Effect,"30.3 µM, […]",26.43%
CCCN1CCCC1Cn1nc(C)cc1C (stereo not given),Percent Effect,30 µM,21.44%
O=S(=O)(c1ccccc1Br)N1CCC2(CC1)OCCS2,Percent Effect,"30.3 µM, […]",-12.48%
OCCN1CCN(CC(O)c2ccc(OC(F)(F)F)cc2)CC1 (stereo not given),Percent Effect,"30.3 µM, […]",19.69%
COCCN1CCN(CC(O)c2ccc(OC(F)(F)F)cc2)CC1 (stereo not given),Percent Effect,"30.3 µM, […]",52.28%
CCCN1CCN(CC(O)c2ccc(OC(F)(F)F)cc2)CC1 (stereo not given),Percent Effect,"30.3 µM, […]",27.81%
Cc1nc(CCN(C)C(=O)CN2CCCCCC2)no1,Percent Effect,"30.3 µM, […]",28.54%
CC(C)(C)NC(=O)NC(=O)CNc1c(F)cccc1N1CCCC1,Percent Effect,"30.3 µM, […]",14.38%
CCCn1nc2c(cc1=O)CN(c1ncnc3ccsc13)CC2,Percent Effect,"30.3 µM, […]",56.14%
CCn1nc2c(cc1=O)CN(c1ncnc3ccsc13)CC2,Percent Effect,"30.3 µM, […]",42.12%
Cn1nc2c(cc1=O)CN(c1ncnc3ccsc13)CC2,Percent Effect,"30.3 µM, […]",15.92%
Cc1nc([C@@H]2C[C@@H]3CCN(C(=O)c4ccnnc4)C[C@H]3O2)sc1C,Percent Effect,"30 µM, 30.03 µM",6.612%
CCN1C[C@H]2CCN(C(=O)NC3CCCC3)CC[C@H]2S1(=O)=O,Percent Effect,"30 µM, 30.03 µM",-4.578%
